We go through 47 sequences from article PMC7819943, “Rice protein-binding microarrays: a tool to detect cis-acting elements near promoter regions in rice”.

Over roughly 68,000 sequences, “fluorescence intensity (a.u.)” has its median near 9,100; the highest 2% begin near 16,000. The sample as a whole holds a higher share of the highest values than the screen did.

OsWRKY34, sequence (Q0JBA9 entry or part of it): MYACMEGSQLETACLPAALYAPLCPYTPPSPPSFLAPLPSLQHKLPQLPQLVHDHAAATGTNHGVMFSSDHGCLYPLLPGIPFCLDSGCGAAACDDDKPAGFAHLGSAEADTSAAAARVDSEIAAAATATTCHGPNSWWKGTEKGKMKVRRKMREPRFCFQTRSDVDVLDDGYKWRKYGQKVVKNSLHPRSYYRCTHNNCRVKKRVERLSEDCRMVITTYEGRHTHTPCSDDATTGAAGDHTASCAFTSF

This assay addresses OsWRKY34 (Oryza sativa, UniProt Q0JBA9 1-250). In words: protein-binding microarray (RPBM); PBS, 2% BSA, 51.3 ng/ul salmon testes DNA, 50 uM zinc acetate, 200 nM TF, 25 C, 1 h; high values mean tight binding. The settings on record: protein: recombinant; tags: N-terminal polyhistidine and DsRed monomer fusion (pET32a); label: CyDye5-dUTP incorporated in the synthesized complementary strand; 3' TTTTT single-stranded linker to array surface; dsDNA, one strand shown. In a few lines: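 Polyhistidine-tagged DsRed fusions of transcription factors, joined at the N-terminus, were expressed in E. coli BL21-CodonPlus and isolated on Ni–NTA. They were incubated at 200 nM for 1 h at 25 °C on a custom Agilent array, double-stranded and BSA-blocked, in PBS with 2% BSA, salmon testes DNA and 50 µM zinc acetate. The binding signal is per-feature fluorescence intensity (arbitrary units) read on an Axon 4000B scanner after washing.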
“GCGGTGGTGGACAGTCCCAGACTGACTTGTGGTGGGGACTCGGAGTCACCTAGTGCAG”: the binding signal is 9560 fluorescence intensity (a.u.).

As for “TGTTCTACTTGGCTGTCTCATACTTTTTTTATTTCTCTCTCGGAGTCACCTAGTGCAG”, the binding signal is 11200 fluorescence intensity (a.u.).

As for “CCCACACGCGCTCCATGCATCTCCACCACGCTCCATGTGTCGGAGTCACCTAGTGCAG”, the binding signal is 11000 fluorescence intensity (a.u.).

With “CCGTCCGCCATTGCAGCTTCGTTGTTCTGTACCTTCTTGCCGGAGTCACCTAGTGCAG”, the binding signal was 10900 fluorescence intensity (a.u.).

Regarding “CCGGGTCACACATCCCCTCATACTCGGGCCTTGTTTAGTTCGGAGTCACCTAGTGCAG”, the binding signal was 8740 fluorescence intensity (a.u.).

“TACTGCCTCTCTCTGACCCCATTGACCAACTCCGTTGACCCGGAGTCACCTAGTGCAG”: the binding signal was 15800 fluorescence intensity (a.u.).

For “AGATGGATGCTCTGCCCGCCGCCCTACCACCCTCTGCCATCGGAGTCACCTAGTGCAG”, the binding signal is 8030 fluorescence intensity (a.u.).

On to “GTCTTTTCTTCAAGGTTATCTTTTTTGTCCCTTTTTTATTCGGAGTCACCTAGTGCAG”, for which the binding signal is 15200 fluorescence intensity (a.u.).

As to “TCATATTGTACCTTCCACTTTTATTCTTTTAAAGCCTATACGGAGTCACCTAGTGCAG”, the binding signal is 9560 fluorescence intensity (a.u.).

For “AGGCGCTCCATAGGCCTCGTCATCTTCACAGTCACACACCCGGAGTCACCTAGTGCAG”, the binding signal is 11200 fluorescence intensity (a.u.).

Regarding “GCTGCCTATTCCATACAAATTTCGTAGGTTCATTTCCAACCGGAGTCACCTAGTGCAG”, the binding signal is 10000 fluorescence intensity (a.u.).

As for “ATGAATTAGGTGTGGTTCTCTTTAATCTGTTATTAGTCATCGGAGTCACCTAGTGCAG”, the binding signal is 11000 fluorescence intensity (a.u.).

On to “GTCGTCGTCTTCGTCTCGAGTTCTTGGTTGGTTGGATCTACGGAGTCACCTAGTGCAG”, for which the binding signal was 19400 fluorescence intensity (a.u.).

With “ATTGGTCGTCTTGCTGAGCTCTCGTACTTGGATCTCTCTACGGAGTCACCTAGTGCAG”, the binding signal is 11100 fluorescence intensity (a.u.).

On to “TCTAGGTTCTGTTCTATTCGGTTCTAGGTTATCATATTTTCGGAGTCACCTAGTGCAG”, for which the binding signal was 12100 fluorescence intensity (a.u.).

On to “CGTGTTGGGGTTCTCTTCCTGCTGCTTTGGCCACCTGGGACGGAGTCACCTAGTGCAG”, for which the binding signal was 12500 fluorescence intensity (a.u.).

Consider “TAGATCTCTTGCTTTGGGTGTTGTTTGCTCTAGGTGTTCTCGGAGTCACCTAGTGCAG”, for which the binding signal was 8250 fluorescence intensity (a.u.).

For “CTTCTTCGGATCACTCGGTTGGTTTCTTGGTTTCTTGGTTCGGAGTCACCTAGTGCAG”, the binding signal is 13000 fluorescence intensity (a.u.).

With “CATCTACGTGCTCTCTTTGGTTGGGGTGTTCTTGCTGCTACGGAGTCACCTAGTGCAG”, the binding signal is 17700 fluorescence intensity (a.u.).

For “TTTGGGGTGTGTTTTTGTCTAGAGGTAAAGTTTTTAAAGTCGGAGTCACCTAGTGCAG”, the binding signal was 10600 fluorescence intensity (a.u.).

As for “GACTATAGAGGCTTTGTTTGTTTGGGGTGTGTTTTTGTCTCGGAGTCACCTAGTGCAG”, the binding signal is 17200 fluorescence intensity (a.u.).

Consider “GATATTGGAGGTGCATCTGTTAGGGTTCGGGTTCTCTCTACGGAGTCACCTAGTGCAG”, for which the binding signal is 16700 fluorescence intensity (a.u.).

Consider “TTCACTATTGGGTGTTTTTGTCTCGATTCACCTTCATCGTCGGAGTCACCTAGTGCAG”, for which the binding signal is 8840 fluorescence intensity (a.u.).

For “TTTCTTCGTCCTCTTGGTTTCCCTTTCAATTCATTCATTTCGGAGTCACCTAGTGCAG”, the binding signal was 8460 fluorescence intensity (a.u.).

On to “GCCGTTAACTTTTTTAAATATGTTTGACCGTTCGTCTTATCGGAGTCACCTAGTGCAG”, for which the binding signal was 10800 fluorescence intensity (a.u.).

For “TGTTTGACACCGTTGACTTTTTAGCACATGTTTGACCGTTCGGAGTCACCTAGTGCAG”, the binding signal was 38000 fluorescence intensity (a.u.).

As to “ATCACGTCGCCTCGTTTCTTGCCTCGCCGCTCGTTGCTCGCGGAGTCACCTAGTGCAG”, the binding signal was 12200 fluorescence intensity (a.u.).

As for “GCTGTTGACTTTTTCTCACGTGATTGACCTTTCGTCTTATCGGAGTCACCTAGTGCAG”, the binding signal was 28400 fluorescence intensity (a.u.).

Take “AAGGCTTATCACTTCGATTTTTATTTTAGTCCTTGTACTTCGGAGTCACCTAGTGCAG”: the binding signal was 8460 fluorescence intensity (a.u.).

Consider “TATTGCACCTTTTCTCTATTGTTTTGAATTCAGTGAAGATCGGAGTCACCTAGTGCAG”, for which the binding signal was 11600 fluorescence intensity (a.u.).

Regarding “TTTATCGCTTTGACTGTTCTACATCTTGCCTCGCCGTGCACGGAGTCACCTAGTGCAG”, the binding signal was 9040 fluorescence intensity (a.u.).

Consider “TTGTTCTCTTTTTTTTTGCGTGCGTTGACTTTATCTTCAACGGAGTCACCTAGTGCAG”, for which the binding signal is 19900 fluorescence intensity (a.u.).

Take “CTTCCCACGCCAACGCCTCCGCTCCCGCTCGTACCACGCGCGGAGTCACCTAGTGCAG”: the binding signal is 8090 fluorescence intensity (a.u.).

Take “ACGTATTTGTGAGGGGATTTGGTACCATTACATCTGTTTTCGGAGTCACCTAGTGCAG”: the binding signal was 8192 fluorescence intensity (a.u.).

For “TCATATATGAGTTTGTGGGTGTGGGTGTTTGCGAGCTTTTCGGAGTCACCTAGTGCAG”, the binding signal was 30700 fluorescence intensity (a.u.).

For the sequence “AACCTACTAGCTAGCTTAGTGTACTCTGTGTACTGTATATCGGAGTCACCTAGTGCAG”, the binding signal is 8190 fluorescence intensity (a.u.).

As to “GAAGTGATGAATATATTAAACTGGTTTGGCTATTATTTCCCGGAGTCACCTAGTGCAG”, the binding signal was 8360 fluorescence intensity (a.u.).

On to “AAGAACACAACACACTTGATATATATACCTCACACACACTCGGAGTCACCTAGTGCAG”, for which the binding signal was 8060 fluorescence intensity (a.u.).

For “ACCGTTGACTTTTTAGCACATGATTGATCGTTCGTTTTATCGGAGTCACCTAGTGCAG”, the binding signal is 33800 fluorescence intensity (a.u.).

On to “GTGCGTGGGGCGAAGGGAGGGGAAGAAGAAGAAGGAGAAGCGGAGTCACCTAGTGCAG”, for which the binding signal is 8080 fluorescence intensity (a.u.).

As for “TAGATGACGCCGTTGATTTTTTTCTCACATATTTGACCATCGGAGTCACCTAGTGCAG”, the binding signal was 10700 fluorescence intensity (a.u.).

Take “GGGGCGGAGATCTGGGAGGAGGAGGAGGAGGTGGTGGTGGCGGAGTCACCTAGTGCAG”: the binding signal was 14500 fluorescence intensity (a.u.).

“GGGAAGACGGTGGGGCGGGGACAGAGGTAGGGGAAGGAGGCGGAGTCACCTAGTGCAG”: the binding signal is 12600 fluorescence intensity (a.u.).

Take “CCTCCGTTTCTAAATATTTAACGCCATTGACTTTTTAGCACGGAGTCACCTAGTGCAG”: the binding signal is 9160 fluorescence intensity (a.u.).

In the case of “CCGTTGGCTTTTTTAAACATGTTTGACCGTTTATTTTATTCGGAGTCACCTAGTGCAG”, the binding signal was 14100 fluorescence intensity (a.u.).

As to “AAGATAGATGCCACTAATTTTTACACTGTATTTTGTAACTCGGAGTCACCTAGTGCAG”, the binding signal was 8290 fluorescence intensity (a.u.).

For the sequence “CTGTTGACTATCCATGCCATTTTTACCGATTAGTCTATCTCGGAGTCACCTAGTGCAG”, the binding signal was 13800 fluorescence intensity (a.u.).
